PubChem BioAssay AID2172 (The Scripps Research Institute Molecular Screening Center, 2009)
Some of the results follow. Calls of active or inactive are those of the source. The rule behind the calls is not given here.

Assay: DNA intercalator displacement (FID) – biochemical, fluorescence, counter-screen for HCV NS3 helicase inhibitor project, dose response (AID 2172)
Settings: fluorescent intercalator displacement from DNA

Row | SMILES | IC50
1 | CC(Oc1ccccc1)C(=O)Nc1oc(-c2ccco2)c(-c2ccco2)c1C#N (centres undefined) | > 79.4 µM (inactive)
2 | Cc1ccc(/C=C/C(=O)Nc2ccc([N+](=O)[O-])c(NC(=O)/C=C/c3ccc(C)o3)c2)o1 | > 79.4 µM (inactive)
3 | Cc1cc(O)c(C(=O)/C=C/c2c(F)c(F)c(F)c(F)c2F)c(=O)o1 | > 79.4 µM (inactive)
4 | Cc1cc(N2C(=O)C(O)=C(C(=O)c3ccc(C)o3)C2c2ccc(OCc3ccccc3)cc2)no1 (centres undefined) | > 79.4 µM (inactive)
